Only some compounds are listed: those with a hit (about 17% of all), similar ones and a draw of the others.
TDP1 cell CPT – DT40-hTDP1 cell growth loss with CPT; chicken DT40 Tdp1-/-;hTDP1 cells + 20 nM CPT, ATP luminescence, 48 h; Potency, µM (highest dose often 46.2 µM), inactives show at the top dose activity change, negative = growth inhibition, usual class: inhibitors; 420,000 tested, 12% active; AID 686979; also: % is scaled to controls: 0 for no effect and ±100 for the full control effect; nearly all actives have a fitted effect of over 55% in size
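Chicken DT40 Tdp1-/- cells stably complemented with human TDP1 were seeded at 400 cells/well in medium containing 20 nM camptothecin, exposed to pin-transferred compounds, and grown at 37 °C for at least 48 hr. Viability was read as ATP luminescence.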
TDP1 block – inhibitors of human tyrosyl-DNA phosphodiesterase TDP1 | Q9NUW8 | recombinant TDP1, AlphaScreen DNA substrate cleavage | Potency, µM (highest dose often 130 µM), without a hit: at the highest dose activity change, negative = inhibition, usual class: inhibitors | 350,000 tested, 0.28% active; also: % is scaled to controls: 0 for no effect and ±100 for the full control effect; nearly all actives have a fitted effect of over 40% in size
Target sequence (Q9NUW8 whole entry, looked up): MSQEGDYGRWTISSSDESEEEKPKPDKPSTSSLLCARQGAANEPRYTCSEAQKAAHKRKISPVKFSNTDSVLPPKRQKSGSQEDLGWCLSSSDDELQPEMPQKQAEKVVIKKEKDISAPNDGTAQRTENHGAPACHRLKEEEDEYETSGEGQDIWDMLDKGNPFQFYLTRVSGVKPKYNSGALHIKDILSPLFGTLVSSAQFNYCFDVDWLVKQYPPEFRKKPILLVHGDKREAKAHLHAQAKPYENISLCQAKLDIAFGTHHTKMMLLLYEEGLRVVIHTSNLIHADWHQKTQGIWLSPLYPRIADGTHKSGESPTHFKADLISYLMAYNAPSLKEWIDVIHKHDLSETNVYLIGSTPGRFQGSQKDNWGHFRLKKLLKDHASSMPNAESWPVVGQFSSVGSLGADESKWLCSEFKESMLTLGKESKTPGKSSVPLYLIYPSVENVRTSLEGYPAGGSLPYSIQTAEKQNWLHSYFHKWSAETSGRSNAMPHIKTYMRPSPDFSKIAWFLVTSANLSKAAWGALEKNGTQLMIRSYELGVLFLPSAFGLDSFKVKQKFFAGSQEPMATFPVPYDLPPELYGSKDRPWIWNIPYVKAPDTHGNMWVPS
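Tdp1 1 nM final; 15 min RT w/ cpd; substrate 15 nM, 5 min; beads 10 ug/ml, 10 min; AlphaScreen read. Neg ctrl: no enzyme.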
ClpP mod – qHTS Assay for Activators of ClpP. ATP-dependent Clp protease proteolytic subunit (Bacillus subtilis (strain 168)), P80244. purified B. subtilis ClpP, FRET peptide cleavage, 20 min. Potency, µM (titrated, usually from 57.5 µM), for inactives: at the top dose activity change, negative = active. 340,000 tested, 1.9% active; active = well fitted falling curve with a large enough effect; inconclusive = small, poorly fitted or top-dose-only effect; inactive = no such curve, though single readings can be large or run the other way; also: the source files actives as falling curves though it sought activators and does not explain the sign; nearly all actives have a fitted effect of over 65% in size
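ClpP 10 microg/mL final, pH 8 Tris/KCl buffer with BSA, glycerol, Tween-20; compound pinned in; FRET-FV substrate; RT 20 min; Ex320/Em430; ΔFRET vs ADEP 5.8 microM, DMSO, no enzyme.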
DT40 TDP1 no CPT – qHTS for Inhibitors of human tyrosyl-DNA phosphodiesterase 1 (TDP1): qHTS in cells in absence of CPT | DT40 Tdp1-/- hTDP1 cells, no CPT, ATP luminescence, 48 h | Potency, µM (titrated, usually from 46.2 µM), inactives show at the top dose activity change, negative = growth inhibition, most hits filed as inhibitors | 420,000 tested, 15% active; also: % is scaled to controls: 0 for no effect and ±100 for the full control effect; nearly all actives have a fitted effect of over 55% in size
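Readout: luminescence from CellTiter-Glo after 30 min in the dark at RT. Cells: DT40 Tdp1-/- with stable hTDP1, 400/well. Exposure: compounds alone, ≥48 hr, 37 °C.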
Starred values were filed as active, the others as inactive; ? = inconclusive; · = not tested or not shown; [ ] = another dose, or the depositor's remark. Unless noted, calls follow the shape of the dose curve; as a rule, active = well fitted curve in the direction sought with a large enough effect; inconclusive = small, poorly fitted or top-dose-only effect, or another doubt; inactive = no such curve, though single readings can be large; an effect the other way counts as inactive or inconclusive. Potency is read from the fitted curve at half-maximal effect.

SMILES | TDP1 cell CPT | TDP1 block | ClpP mod | DT40 TDP1 no CPT
CS(=O)(=O)Nc1ccccc1C(=O)Nc1ccccc1Cl | -4.0% | 2.5% | -29.2% | -14.5%
CCOc1ccc(Cl)cc1-c1cc(C(=O)NCC2CCCCC2)[nH]n1 | 4.11µM* | · | -8.6% | 6.51µM*
CCOC(=O)C1(CCC(=O)OCc2ccccc2)CCCCC1=O (centres undefined) | 1.3% | · | -1.9% | -2.3%
COc1ccc(NC(=O)CSc2nc3sc4c(c3c(=O)n2-c2ccc(OC)cc2)CCN(C)C4)cc1 | -21.1% | 8.2% | -15.7% | ?
CCOC(=O)c1ccc(NC2=CC(c3ccc(Br)cc3)N(c3ccc(C(=O)OCC)cc3)C2=O)cc1 (centres undefined) | · | -4.5% | -1.6% | ·
O=C(N/N=C/c1ccc([N+](=O)[O-])cc1)c1ccc2nc[nH]c2c1 | 11.0% | 2.0% | 0.2% | ?
COC(=O)c1cc(NC2(c3ccccc3)C(=O)c3ccccc3C2=O)cc(C(=O)OC)c1 | -15.0% | 9.5% | 1.9% | -27.7%
O=C(Cn1ncc2c3ccccc3n(Cc3cccc(Cl)c3)c2c1=O)N1CCCCCC1 | 18.4µM* | 2.5% | ? | 20.6µM*
Cc1ccc(C(=O)c2cn(CC(=O)NCc3ccccc3Cl)c3nc(C)ccc3c2=O)cc1 | ? | 3.2% | -0.4% | ?
CNCC(=O)N(CC(C)C)c1c(N)n(CC(C)C)c(=O)[nH]c1=O | 18.0% | 5.1% | · | 24.1%
CCn1c(NCc2cc(Br)ccc2NS(=O)(=O)c2ccc(C)cc2)nc2ccccc21 | ? | 7.7% | -4.7% | ?
CC(C)c1ccc(Nc2nc(Cl)nc(Cl)n2)cc1 | -13.9% | · | -0.3% | ?
Cc1ccc(-c2nc3ccccc3n3nnnc23)cc1 | 13µM* | 1.0% | 12.4% | 7.31µM*
Cc1ccc(Cl)cc1N1CCN(c2nc3ccc(C(=O)c4ccccc4)cc3n3cnnc23)CC1 | 18.4µM* | 2.8% | -9.9% | 23.1µM*
CCN1CCN(Cc2ccc(NC(=O)c3cc(NC(=O)c4cnn(-c5ccccc5)c4N)cc(OC)c3)cc2C(F)(F)F)CC1 | 20.6µM* | 5.0% | -3.6% | 20.6µM*
O=C(CSc1nc2ccc(Cl)cc2[nH]1)NCCc1ccc(Cl)cc1 | ? | 1.9% | 0.6% | ?
CC(C)c1cccc(C(C)C)c1NC(=O)c1ccc(-c2cc(Cl)ccc2Cl)o1 | -17.6% | · | 0.4% | ?
Cc1ccc(NC(=O)c2ccc(CNS(=O)(=O)c3ccc4c(c3)C(C)(C)C(=O)N4C)cc2)cc1F | 16.4µM* | 7.7% | -1.3% | 14.6µM*
COc1ccc(-c2nc3ccc(Cl)cn3c2Cc2ccccc2C(F)(F)F)cc1OC | 18.4µM* | · | 5.5% | 16.4µM*
CC(C)(C)c1ccc(OCC(=O)N(c2ccccn2)C2CCCCC2)cc1 | ? | 2.7% | -1.5% | 14.6µM*
CCSc1nc2sc3c(c2c(=O)n1-c1ccccc1)CCN(C)C3 | ? | · | -25.2% | ?
COc1cc2c(NC3CCN(C)CC3)nc(N3CCCN(C)CC3)nc2cc1OCCCCN | ? | · | 3.9% | ?
CC(=O)Nc1cc(-c2ccc(CO)cc2)cn2c(-c3ccc(F)cc3)cnc12 | 16.4µM* | · | 4.8% | 16.4µM*
CCN(CCn1cccn1)C(=O)c1cc(COc2cc(C)ccc2C)on1 | 18.4µM* | 1.3% | -2.0% | ?
COc1ccccc1/C=C/C(=O)/C=C/c1ccccc1O | 2.91µM* | 7.5% | 2.0% | 2.91µM*
SMILES | TDP1 cell CPT | TDP1 block | ClpP mod | DT40 TDP1 no CPT
CCCN1CNc2c(c(=O)[nH]c(=S)n2CCc2ccc(Cl)c(Cl)c2)C1 | ? | -7.3% | 2.9% | ?
COc1c(N2CCN(C(=S)NC3CC4CCC3C4)C(C)C2)c(F)cc2c(=O)c(C(=O)O)cn(C3CC3)c12 (centres undefined) | 23.1µM* | 5.6% | -12.9% | 23.1µM*
Cc1ccc(NC(=O)C(Cc2ccccc2)n2cccc2)cc1C (centres undefined) | 11.6µM* | 2.0% | -3.7% | 16.4µM*
COc1ccc(-c2coc3cc(OC(C)=O)cc(OC(C)=O)c3c2=O)cc1 | 9.4% | 10.8% | · | 10.5%
CCn1c(CSc2nccn2C)nc2cc(C(=O)O)ccc21 | 0.0% | -11.9% | -28.6% | 4.3%
O=C(NC12CC3CC(CC(C3)C1)C2)N(Cc1ccccc1)Cc1ccncc1 | 13µM* | 2.7% | -1.7% | 18.4µM*
O=C(NCCCN1CCCC1=O)c1cccc(NS(=O)(=O)c2ccc(Br)cc2)c1 | ? | -8.6% | -2.1% | ?
CCc1ccc(CN2CCC(C(=O)Nc3ccc(Oc4ccccc4)nc3)CC2)o1 | 16.4µM* | 7.9% | · | 23.1µM*
Cc1ccc(/C=N/NC(=O)c2cccc3ccccc23)o1 | 13µM* | 0.0% | · | 8.2µM*
COc1ccc(-c2sc(N)nc2-c2ccccc2)cc1 | ? | 3.1% | -0.1% | ?
CCOc1ccc(CCNC(=O)CCCn2c(=O)c3cccn3c3ccccc32)cc1 | 18.4µM* | 2.6% | -8.7% | 23.1µM*
CCOc1ccc(-c2cc(C(=O)NCC3CCCO3)c3ccccc3n2)cc1 (centres undefined) | 16.4µM* | -4.3% | ? | 14.6µM*
O=C(Nc1nnc([C@@H]2C[C@H](O)[C@@H](CO)O2)s1)c1ccc(Oc2ccccc2)cc1 | 3.4% | · | -6.7% | -16.9%
Cc1cc2nc(-c3ccc(F)cc3)c(Cc3cccc(Cl)c3)n2c(C)c1Br | 23.1µM* | · | -4.9% | ?
COc1cccc(C(=O)Nc2ccc(C(=O)O)cc2)c1 | -15.4% | -3.1% | -1.7% | ?
CCOC(=O)c1cc(C)n(CC2CCC(C(=O)Nc3cccc(C(C)=O)c3)CC2)c1C (centres undefined) | 23.1µM* | 2.8% | -2.7% | 25.9µM*
O=C(Cc1ccccc1)Nc1ccc2oc(-c3cccnc3)nc2c1 | -21.5% | -2.2% | 28.2µM* | -23.8%
O=C(O)c1cc(O)ccc1N=Nc1ccccc1 | ? | · | 2.7% | 16.4µM*
COc1ccc(S(=O)(=O)c2c(O)c3ccc(C(=O)Nc4cccc(F)c4)cc3[nH]c2=O)cc1 | 5.8% | 3.6% | -18.9% | -2.6%
Clc1cccc(Oc2cnns2)c1Cl | ? | -3.1% | -2.5% | 25.9µM*

Assay outcomes (PubChem)
